SMILES strings stand for the structures. Where “and” joins values, the source holds several entries; their conditions need not be identical. Equal entries are not always repeated. About 83,000 compounds went through this panel and 20% of them were active in at least one assay; those are over-represented in the sample as a whole.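 Treatment: one concentration, 48 hours, 96-well format. Scoring: percent growth, with anything below 10 considered active.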 Values without a mark were called inactive. Calls of active or inactive are those of the source.

The subject of the assay is MDA-MB-468 breast. In words: NCI-60 one-dose screen, 48 h (100 = growth as untreated, 0 = no growth, -100 = all killed). The settings on record: 10 µM unless noted.
With `CCCn1cnc2c(c1=N)C(c1ccc(OC)cc1)c1sc3c(C)cccc3c1O2` (configuration not stated), the growth is 50%.

`O=C(/C=C/C=C/c1ccc2c(c1)OCO2)N1CCCCC1`: the growth was 106% and 105%. In the case of `COc1cccc(-c2nn(-c3ccccc3)cc2-c2ccnc(NCCCNS(=O)(=O)c3ccccc3)c2)c1`, the growth was 8.98% (active). The result for `CC[C@]1(O)C[C@@H]2CN(CCc3c([nH]c4ccccc34)[C@@](C(=O)OC)(c3cc4c(cc3OC)N(C)[C@H]3[C@@](O)(C(=O)OC)[C@H](OC(=O)CCCBr)[C@]5(CC)C=CCN6CC[C@]43[C@@H]65)C2)C1` reads 31.8%; that for `Nc1ccc2c(c1)Cc1cc(NC(=O)C(F)(F)F)ccc1-2`, 75.7%. Consider `O=C(O)c1[nH]c(=O)[nH]c(=O)c1[N+](=O)[O-]`, for which the growth is 109%. The result for `CN1CCN(c2ccc(-c3cc4c(Nc5ccc(F)c(Cl)c5)ncnn4c3)cn2)CC1` reads 70.1%; that for `COc1cc(NCCCN)c2ncccc2c1`, 76%. For the molecule `CC(=O)Nc1nc(C)c(C(=O)N/N=C/c2cccs2)s1`, the growth was 98.8%.

With `CCN(CC)CCNc1c(C)cc(CO)c(Cl)c1C`, the growth was -8.33% (active). On to `NS(=O)(=O)c1ccc(Nc2nc(Nc3ccccc3)nc(N3N=C(c4ccc(Cl)cc4)CC3c3ccc(Cl)cc3)n2)cc1` (configuration not stated), for which the growth is 26.4%. Then `CCCCCCCCCCCCCCCCCCOc1ccccc1CCCOP(=O)(O)OCC[N+](C)(C)C`, with 77.3%. For `CCc1ccc(-c2ccc(=O)n(-c3ccc(S(N)(=O)=O)cc3)n2)cc1`, the growth is 7.89% (active). In the case of `O=C1c2ccccc2-c2ccccc2C1(Cl)Cl`, the growth was -86.6% (active). Then `C#CCOc1ccc(/C=N/Nc2nc(-c3cc4cc(Br)cc(Br)c4oc3=O)cs2)cc1`, with 106%; and `COc1cc(Br)c(OC)cc1Br`, with 95.5%; and `COc1ccc(CN2C(=O)/C(=C/c3nc(CO)cs3)SC2=S)cc1`, with 31.7%. Then `COc1ccc(S(=O)(=O)N2CCN(c3cc4c(cc3F)c(=O)c(C(=O)O)cn4C3CC3)CC2)c(OC)c1`, with 86.4%; and `CN(C)CCCC1(c2ccc(F)cc2)OCc2cc(-c3cccc4[nH]ccc34)ccc21` (configuration not stated), with -34.5% (active). Then `Oc1ccc(-c2nc3ccc4[nH]ncc4c3c3c2CCCC3)c(F)c1`, with 18.2%.

Turning to `N#CSCC1CC(O)(c2ccccc2)C(c2ccccc2)C(c2ccc(Cl)cc2)O1` (configuration not stated), the growth was -58.9% (active). For `CCCCCCCCCCCCCCCCCC(=O)NCCNC(=O)CCCCCCCCCCCCCCCCC`, the growth is 102%.

With `CNCc1cccc2c1OCCOCCOCCC(C)S(=O)(=O)c1ccc(cc1)-c1cnc(N)c(n1)C(=O)N2` (configuration not stated), the growth is 53.1%.

In the case of `C#CCOc1cccc(Nc2ncnc3ccc(NC(=O)CCl)cc23)c1`, the growth was -54% (active). The result for `O=C1CCc2c(sc3[nH]c(=S)n(-c4cc(C(F)(F)F)cc(C(F)(F)F)c4)c(=O)c23)C1` reads -14.2% (active); that for `C=C(CNCCc1ccc(O)cc1)[C@@H]1CC[C@]2(CO)CC[C@]3(C)[C@H](CC[C@@H]4[C@@]5(C)CCC(N)C(C)(C)[C@@H]5CC[C@]43C)[C@@H]12` (some centres not stated), -88.4% (active); that for `C#C[C@]1(O)CC[C@H]2[C@@H]3CC=C4c5sc(N(C)c6ccccc6)nc5CC[C@]4(C)[C@H]3CC[C@@]21C`, 76.2%. On to `N#Cc1c(-c2cccc(F)c2)cc(-c2ccc(Br)s2)[nH]c1=O`, for which the growth is 82.1%.

Consider `CSC1=NC(=Nc2c(C)cccc2C)C2(CCC(C(C)(C)C)CC2)N1c1ccc(Cl)cc1` (configuration not stated), for which the growth was 38.3%. Consider `COc1cc(-c2nc3sccn3c2-c2ccnc(NCCNS(=O)(=O)c3ccccc3)n2)ccc1F`, for which the growth was 40.2%. Consider `CCNC(=O)Oc1ccc(/C(=C(/C)c2ccc(Cl)cc2)c2ccc(OCCN3CCCC3)cc2)cc1`, for which the growth is 84.1%. Turning to `CC(C)(C)c1nn(-c2ccccc2)c2c1COCN2Cc1ccc(Cl)cc1`, the growth is 89%. Then `O=C(/C=C/Nc1ccc(S(=O)(=O)Nc2ncccn2)cc1)c1ccc(N=Cc2c(O)[nH]c3ccccc23)cc1`, with 109%. The result for `CCCCCCCC/C=C/CCCCCCCC1=NC(C)(C)CN1c1ccccc1` reads 85.7%; that for `O=C(CCc1nnc(Cn2cnc3nc[nH]c3c2=O)o1)c1nc2ncccc2[nH]1`, 102%.

Turning to `NS(=O)(=O)c1ccc(Br)cc1`, the growth was 102%.

Consider `Nc1nc(SN=Nc2ccc(S(N)(=O)=O)cc2)c2[nH]cnc2n1`, for which the growth is -9.35% (active).

Values taken from PubChem BioAssay (NCI).
